Measured values reported in PubChem BioAssay.
The source made the active and inactive calls.

What was measured:
[1] = system: PRMT1 (protein arginine N-methyltransferase 1); test: PRMT1 binders on small-molecule microarrays, primary screen, biochemical, small-molecule microarray, 635 nm fluorescence (AID 1088); details: small-molecule microarray binding, higher = more signal;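 also: binding of Prmt1 protein to compounds spotted on small-molecule microarray slides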
[2] = yeast growth modulation, basal conditions, primary screen, YJM789 clinical isolate, OD600, 24 h (AID 1089);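 also: growth of clinical yeast isolate S. cerevisiae YJM 789 seeded 1000 cells per well; test concentration not given here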; details: S. cerevisiae YJM789 growth, higher = more signal, called active from +8 up or from −8 down
[3] = fission yeast growth modulation, primary screen, strain 972, OD600, 24 h, no modulator (AID 1090);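 also: basal condition with compound alone and no growth modifier present; test concentration not given here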; details: S. pombe 972 growth, higher = more signal, called active from +8 up or from −8 down
[4] = S. cerevisiae growth modulation with rapamycin, primary screen, strain BY4716, OD600, 96 h (AID 1091); details: higher = more signal, called active from +8 up or from −8 down; also: test concentration not given here
[5] = molecular target: Torsin-1A-interacting protein 2 (Homo sapiens) (UniProt Q8NFQ8); test: LULL1 binders on small-molecule microarray, primary screen, cell lysate, human LULL1 lysate, 635/667 nm fluorescence (AID 1092); details: hLULL1 lysate binding, 635 nm fluorescence, higher = more signal;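 also: probe is lysate of COS7 cells overexpressing human LULL1; score merges per-feature 667 nm fluorescence with signal-to-noise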
Sequence of Torsin-1A-interacting protein 2 (Homo sapiens) (Q8NFQ8 whole entry, looked up): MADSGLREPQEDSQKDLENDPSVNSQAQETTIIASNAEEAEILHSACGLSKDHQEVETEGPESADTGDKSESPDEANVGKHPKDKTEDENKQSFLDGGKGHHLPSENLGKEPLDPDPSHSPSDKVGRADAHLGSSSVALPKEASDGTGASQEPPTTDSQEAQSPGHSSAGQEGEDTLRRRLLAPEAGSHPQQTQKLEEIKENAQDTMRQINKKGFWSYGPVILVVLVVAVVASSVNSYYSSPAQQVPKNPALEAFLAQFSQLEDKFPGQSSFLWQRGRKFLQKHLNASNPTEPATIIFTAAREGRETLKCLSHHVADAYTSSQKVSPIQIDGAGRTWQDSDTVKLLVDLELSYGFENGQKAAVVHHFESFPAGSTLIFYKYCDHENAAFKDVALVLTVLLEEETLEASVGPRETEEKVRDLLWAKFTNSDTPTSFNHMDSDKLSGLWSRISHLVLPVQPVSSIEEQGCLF

[6] = E. coli growth modulation, two-sided OD650, primary screen, E. coli filamentation project, strain DRC41, 24 h (AID 1093); details: OD650, 24 h, higher = more signal, called active from +8 up or from −8 down;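 also: MC1000 strain lacking acrAB efflux and sulA so SOS filamentation is blocked; test concentration not given here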
[7] = small-molecule microarray binders of probe aLefty2, primary screen, biochemical, biotinylated probe, 635/667 nm fluorescence (AID 1094); details: higher = more signal;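 also: score merges spot fluorescence near 667 nm with spot signal-to-noise ratio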
[8] = system: Noggin (protein binding on small-molecule microarray); test: Noggin binders on small-molecule microarray, primary screen, biochemical, 635/667 nm fluorescence (AID 1095); details: 635 nm fluorescence, higher = more signal;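 also: score merges 667 nm feature fluorescence with signal to noise over triplicate slides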
[9] = molecular target: Neurogenic locus notch homolog protein 3 (Homo sapiens) (UniProt Q9UM47); test: NOTCH3 binders on small-molecule microarray, primary screen, biochemical, 635/667 nm fluorescence (AID 1096); details: NOTCH3 binding, 635 nm fluorescence, higher = more signal
Sequence of Neurogenic locus notch homolog protein 3 (Homo sapiens) (Q9UM47 whole entry, looked up): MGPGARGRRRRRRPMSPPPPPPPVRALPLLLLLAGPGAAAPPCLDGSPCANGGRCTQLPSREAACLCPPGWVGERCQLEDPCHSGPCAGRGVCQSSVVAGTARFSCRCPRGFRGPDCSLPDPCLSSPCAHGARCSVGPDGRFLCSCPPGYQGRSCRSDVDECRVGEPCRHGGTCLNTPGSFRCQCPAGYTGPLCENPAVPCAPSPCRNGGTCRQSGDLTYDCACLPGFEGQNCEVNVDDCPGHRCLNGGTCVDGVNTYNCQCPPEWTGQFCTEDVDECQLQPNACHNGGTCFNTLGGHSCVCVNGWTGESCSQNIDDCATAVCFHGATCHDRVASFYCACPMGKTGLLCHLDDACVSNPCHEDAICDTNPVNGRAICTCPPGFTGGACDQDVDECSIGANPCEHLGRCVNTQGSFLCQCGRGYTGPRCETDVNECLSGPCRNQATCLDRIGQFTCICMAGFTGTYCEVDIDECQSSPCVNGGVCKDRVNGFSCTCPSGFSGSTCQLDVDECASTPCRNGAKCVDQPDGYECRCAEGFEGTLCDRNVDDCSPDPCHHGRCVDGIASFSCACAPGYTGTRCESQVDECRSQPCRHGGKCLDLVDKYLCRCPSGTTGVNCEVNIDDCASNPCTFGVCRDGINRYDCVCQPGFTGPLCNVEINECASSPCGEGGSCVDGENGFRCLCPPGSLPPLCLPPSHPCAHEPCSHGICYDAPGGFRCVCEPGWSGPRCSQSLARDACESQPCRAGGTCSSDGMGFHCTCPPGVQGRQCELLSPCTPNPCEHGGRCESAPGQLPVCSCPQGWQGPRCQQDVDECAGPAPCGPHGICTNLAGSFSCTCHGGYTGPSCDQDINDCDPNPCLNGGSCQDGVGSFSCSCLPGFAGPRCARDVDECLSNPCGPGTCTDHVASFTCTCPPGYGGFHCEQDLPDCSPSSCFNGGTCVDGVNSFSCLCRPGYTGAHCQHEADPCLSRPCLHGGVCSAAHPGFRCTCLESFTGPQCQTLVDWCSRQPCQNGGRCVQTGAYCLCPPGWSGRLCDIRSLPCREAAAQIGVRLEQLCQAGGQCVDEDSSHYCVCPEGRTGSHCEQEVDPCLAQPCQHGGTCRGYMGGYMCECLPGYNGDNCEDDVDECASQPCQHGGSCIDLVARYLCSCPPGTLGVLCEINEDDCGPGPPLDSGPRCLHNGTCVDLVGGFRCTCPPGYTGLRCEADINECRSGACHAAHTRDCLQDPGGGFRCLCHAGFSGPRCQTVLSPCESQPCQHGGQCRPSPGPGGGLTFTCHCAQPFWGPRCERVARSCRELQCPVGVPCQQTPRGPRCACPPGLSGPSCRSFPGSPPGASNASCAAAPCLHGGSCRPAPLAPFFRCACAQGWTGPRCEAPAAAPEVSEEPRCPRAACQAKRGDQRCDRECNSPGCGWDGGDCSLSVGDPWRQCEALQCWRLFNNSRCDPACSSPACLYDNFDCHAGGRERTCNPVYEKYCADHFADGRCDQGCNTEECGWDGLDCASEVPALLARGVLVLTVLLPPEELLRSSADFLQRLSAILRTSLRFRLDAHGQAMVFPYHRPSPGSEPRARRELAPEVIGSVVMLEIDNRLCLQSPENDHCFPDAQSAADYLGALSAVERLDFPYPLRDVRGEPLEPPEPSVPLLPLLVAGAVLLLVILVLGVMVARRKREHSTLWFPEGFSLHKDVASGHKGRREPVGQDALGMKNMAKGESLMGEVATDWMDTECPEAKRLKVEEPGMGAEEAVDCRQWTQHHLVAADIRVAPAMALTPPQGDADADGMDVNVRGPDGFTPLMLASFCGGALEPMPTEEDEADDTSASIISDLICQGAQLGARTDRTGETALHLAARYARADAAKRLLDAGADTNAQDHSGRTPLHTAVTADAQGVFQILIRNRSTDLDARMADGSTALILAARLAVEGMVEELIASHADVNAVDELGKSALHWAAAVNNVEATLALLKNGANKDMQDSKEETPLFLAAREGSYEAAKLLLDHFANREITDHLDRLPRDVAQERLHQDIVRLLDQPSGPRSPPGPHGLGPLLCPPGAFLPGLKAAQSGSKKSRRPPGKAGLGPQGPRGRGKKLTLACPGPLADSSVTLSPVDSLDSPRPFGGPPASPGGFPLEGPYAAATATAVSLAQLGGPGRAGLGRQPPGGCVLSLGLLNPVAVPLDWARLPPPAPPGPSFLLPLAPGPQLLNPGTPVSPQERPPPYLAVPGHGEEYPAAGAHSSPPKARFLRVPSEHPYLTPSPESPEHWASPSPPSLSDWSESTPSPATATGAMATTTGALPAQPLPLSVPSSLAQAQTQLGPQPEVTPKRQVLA

[10] = small-molecule microarray binders of probe aEGFR, primary screen, biochemical, biotinylated probe, 635/667 nm fluorescence (AID 1097); details: higher = more signal;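 also: probe is a biotinylated anti-EGFR antibody binding compounds printed on slides; score combines fluorescence near 667 nm and signal to noise of each spot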
[11] = system: Plasmodium falciparum Sir2 (PF13_0152, Sir2A); test: pfSir2 binders on small-molecule microarrays, primary screen, biochemical, small-molecule microarray, 635 nm fluorescence (AID 1098); details: small-molecule microarray binding, fluorescence 635 nm; higher = more signal;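 also: score merges spot fluorescence intensity with its signal-to-noise ratio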
[12] = small-molecule microarray binders of probe aDKK1, primary screen, biochemical, biotinylated probe, 635/667 nm fluorescence (AID 1099); details: higher = more signal;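 also: score merges 667nm spot fluorescence with signal to noise across triplicate slides; reference of the scale not given here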
[13] = small-molecule microarray binders of probe aCHRDL2, primary screen, biochemical, biotinylated probe, 635/667 nm fluorescence (AID 1100); details: higher = more signal
[14] = splicing luciferase reporter signal modulators, primary screen, spliceosome inhibition project, cell-based, HEK293, splice +/- reporter (AID 1101); details: luminescence, 24 h, higher = more signal, called active from +8 up or from −8 down;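 also: HEK293 cells carrying a splicing-competent luciferase reporter gene; test concentration not given here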
[15] = molecular target: Fibroblast growth factor 10 (Homo sapiens) (UniProt O15520); test: FGF10 binders on small-molecule microarrays, primary screen, biochemical, small-molecule microarray, 635 nm fluorescence (AID 1102); details: FGF10 binding, fluorescence 635 nm, higher = more signal
Sequence of Fibroblast growth factor 10 (Homo sapiens) (O15520 whole entry, looked up): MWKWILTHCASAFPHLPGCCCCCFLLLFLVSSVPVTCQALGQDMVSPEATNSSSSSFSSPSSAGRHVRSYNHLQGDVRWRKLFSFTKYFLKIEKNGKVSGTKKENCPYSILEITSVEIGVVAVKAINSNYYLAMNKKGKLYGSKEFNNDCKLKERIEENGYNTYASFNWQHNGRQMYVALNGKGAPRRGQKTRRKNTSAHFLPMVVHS

[16] = system: glycogen synthase kinase-3 (GSK3A per assay name; protocol says GSK3B); test: GSK3 binders on small-molecule microarrays, primary screen, biochemical, small-molecule microarray, 635 nm fluorescence, GSK3A (AID 1103); details: small-molecule microarray binding, fluorescence 635 nm; higher = more signal; also: the record names both GSK3A and GSK3B
[17] = molecular target: Epidermal growth factor receptor (Homo sapiens) (UniProt P00533); test: EGFR binders on small-molecule microarrays, primary screen, biochemical, small-molecule microarray, 635 nm fluorescence (AID 1104); details: EGFR binding, higher = more signal;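 also: score merges 667 nm emission intensity with spot signal to noise over triplicate slides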
Sequence of Epidermal growth factor receptor (Homo sapiens) (P00533 whole entry, looked up): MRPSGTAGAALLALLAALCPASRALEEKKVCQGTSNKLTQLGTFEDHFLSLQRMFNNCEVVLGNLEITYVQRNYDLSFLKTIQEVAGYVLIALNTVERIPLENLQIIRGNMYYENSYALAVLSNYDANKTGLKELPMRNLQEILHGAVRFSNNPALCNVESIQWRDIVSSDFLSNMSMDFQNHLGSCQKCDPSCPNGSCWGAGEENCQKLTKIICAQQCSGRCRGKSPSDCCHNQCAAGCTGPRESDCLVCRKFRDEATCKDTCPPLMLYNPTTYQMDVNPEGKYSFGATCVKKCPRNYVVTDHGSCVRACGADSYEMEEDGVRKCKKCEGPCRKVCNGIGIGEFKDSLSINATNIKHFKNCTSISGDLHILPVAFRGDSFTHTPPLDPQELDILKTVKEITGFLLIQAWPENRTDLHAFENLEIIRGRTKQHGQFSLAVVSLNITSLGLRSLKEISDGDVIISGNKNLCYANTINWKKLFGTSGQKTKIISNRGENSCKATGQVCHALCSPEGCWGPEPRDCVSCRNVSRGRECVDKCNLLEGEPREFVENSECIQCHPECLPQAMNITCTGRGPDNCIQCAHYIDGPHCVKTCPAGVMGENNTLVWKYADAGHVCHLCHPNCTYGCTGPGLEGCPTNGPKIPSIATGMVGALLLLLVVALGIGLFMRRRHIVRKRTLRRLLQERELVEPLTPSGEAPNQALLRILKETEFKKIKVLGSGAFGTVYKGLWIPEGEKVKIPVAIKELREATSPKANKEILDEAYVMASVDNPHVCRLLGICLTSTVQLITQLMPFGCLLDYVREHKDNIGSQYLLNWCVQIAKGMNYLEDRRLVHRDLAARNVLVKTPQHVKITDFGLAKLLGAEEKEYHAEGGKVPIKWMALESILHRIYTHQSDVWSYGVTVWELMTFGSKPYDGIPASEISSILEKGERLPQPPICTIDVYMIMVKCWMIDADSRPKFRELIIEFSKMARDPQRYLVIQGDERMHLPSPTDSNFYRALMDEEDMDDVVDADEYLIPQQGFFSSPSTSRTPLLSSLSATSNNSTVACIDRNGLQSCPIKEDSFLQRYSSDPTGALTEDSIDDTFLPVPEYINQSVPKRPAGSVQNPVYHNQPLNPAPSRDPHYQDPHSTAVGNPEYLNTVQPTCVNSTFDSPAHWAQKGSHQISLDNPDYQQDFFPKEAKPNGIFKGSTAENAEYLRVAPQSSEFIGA

[18] = molecular target: Follistatin-related protein 3 (Homo sapiens) (UniProt O95633); test: FSTL3 binders on small-molecule microarrays, primary screen, biochemical, small-molecule microarray, 635 nm fluorescence (AID 1105); details: FSTL3 binding, higher = more signal;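 also: score merges emission near 667 nm and signal to noise per printed spot across three slides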
Sequence of Follistatin-related protein 3 (Homo sapiens) (O95633 whole entry, looked up): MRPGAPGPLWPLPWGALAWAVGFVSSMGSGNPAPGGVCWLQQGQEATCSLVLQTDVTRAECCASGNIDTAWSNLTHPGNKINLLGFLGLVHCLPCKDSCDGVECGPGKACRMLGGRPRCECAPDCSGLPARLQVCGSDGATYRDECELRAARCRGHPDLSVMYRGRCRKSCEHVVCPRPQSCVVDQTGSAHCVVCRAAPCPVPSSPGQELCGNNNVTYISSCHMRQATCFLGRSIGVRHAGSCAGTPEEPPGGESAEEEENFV

[19] = molecular target: Dickkopf-related protein 1 (Homo sapiens) (UniProt O94907); test: DKK1 binders on small-molecule microarrays, primary screen, biochemical, small-molecule microarray, 635 nm fluorescence scan (AID 1106); details: DKK1 binding, higher = more signal;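 also: score merges emission near 667 nm with signal to noise over three replicate slides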
Sequence of Dickkopf-related protein 1 (Homo sapiens) (O94907 whole entry, looked up): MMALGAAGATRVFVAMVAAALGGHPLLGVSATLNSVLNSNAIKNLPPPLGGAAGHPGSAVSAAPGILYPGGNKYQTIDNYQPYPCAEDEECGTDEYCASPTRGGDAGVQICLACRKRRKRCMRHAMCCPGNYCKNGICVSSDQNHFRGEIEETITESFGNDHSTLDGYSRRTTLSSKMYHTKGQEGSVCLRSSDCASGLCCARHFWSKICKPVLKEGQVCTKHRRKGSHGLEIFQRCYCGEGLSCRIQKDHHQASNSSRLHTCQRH

[20] = system: Inhibin beta A chain (activin A); test: INHBA (activin A) binders on microarrays, primary screen, biochemical, small-molecule microarray, 635 nm fluorescence scan (AID 1107); details: small-molecule microarray binding, higher = more signal;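 also: mouse activin A protein probed at 4.33 µg/mL on printed slides; score merges bound-protein fluorescence near 667 nm with spot signal-to-noise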

| Structure (SMILES) | composite z-score [1] | z-score [2] | z-score [3] | z-score [4] | composite z-score [5] | z-score [6] | composite z-score [7] | composite z-score [8] | composite z-score [9] | composite z-score [10] | composite z-score [11] | composite z-score [12] | composite z-score [13] | z-score [14] | composite z-score [15] | composite z-score [16] | composite z-score [17] | composite z-score [18] | composite z-score [19] | composite z-score [20] |
| --- | --- | --- | --- | --- | --- | --- | --- | --- | --- | --- | --- | --- | --- | --- | --- | --- | --- | --- | --- | --- |
| C#CCCCON=C1C[C@@H](O)[C@@H](O)[C@@H]2[C@@H]3C(=O)N(Cc4ccccc4)C(=O)[C@@H]3CC[C@@H]12 | -0.526 | -0.956 (inactive) | -0.351 (inactive) | -1.61 (inactive) | -0.569 | 0.49 (inactive) | -0.0409 | 0.224 | 0.0798 | -0.14 | -0.596 | -0.0538 | 0.0175 | 0.351 (inactive) | -0.158 | -0.287 | 0.193 | -0.016 | -0.211 | 0.359 |
| O=C1CCCC=C1C(CCc1ccccc1)OC(=O)c1ccc(Br)cc1 (stereo not given) | -0.429 | -0.596 (inactive) | -2.94 (inactive) | -2.46 (inactive) | -0.699 | 0.037 (inactive) | -0.159 | 0.354 | -0.445 | -0.12 | -0.258 | -0.0892 | -0.442 | -0.173 (inactive) | 0.146 | -0.61 | 0.362 | 0.283 | 0.422 | 0.608 |
| O=C1OCCC=C1C(O)CCc1ccccc1 (stereo not given) | -1.06 | -0.857 (inactive) | -0.113 (inactive) | -0.665 (inactive) | -0.119 | 0.353 (inactive) | -0.0324 | 0.433 | 0.67 | 0.0009 | 0.11 | -0.344 | -0.293 | -0.278 (inactive) | 0.248 | 0.216 | 0.386 | 0.527 | 0.586 | 0.62 |
| CC(=O)OC[C@H]1OC(ON=CC[C@@H]2C=C[C@H](OC(C)=O)[C@@H](COC(C)=O)O2)[C@H](OC(C)=O)[C@@H](OC(C)=O)[C@@H]1OC(C)=O (stereo not given in full) | 1.4 | -0.763 (inactive) | 0.17 (inactive) | -0.64 (inactive) | 0.828 | -0.16 (inactive) | 0.106 | 0.612 | 0.448 | 0.145 | 0.119 | -0.0393 | 0.265 | 0.632 (inactive) | 0.384 | 0.0032 | 0.261 | -0.368 | -0.416 | -2.75 |
| CC(CCN1CCc2nc(-c3ccccc3)c(-c3ccccc3)cc2C1)=NOC[C@@H](O)COCc1ccco1 | 0.651 | -0.544 (inactive) | -1.45 (inactive) | -3.75 (inactive) | 0.0955 | 0.845 (inactive) | -0.176 | 0.806 | 0.481 | -0.083 | 0.752 | -0.131 | -0.614 | 0.0302 (inactive) | 0.52 | 0.814 | 0.377 | 0.776 | 1.08 | 1.48 |
